Data reported in PubChem BioAssay AID1159580 (chemical genetic matrix, 2015).
“And” between values parts separate entries of the source, which are not always exact repeats. Equal values may be shown once. The whole screen tested about 5,500 compounds, of which about 2,000 (36%) were called active. Not shown: some 18% with an inconclusive outcome. Rule as the data show it: active = normalized growth mostly below about 0.91 (no sharp cut-off); inconclusive = no clear call, values can overlap the other calls; inactive = mostly above about 0.92. Some of the results follow.

Test: chemical genetic growth profiling, strain panel (AID 1159580);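 also: tested at 20 µM; growth read once vehicle control cultures reached saturation at 30 °C; 1 = growth at the plate median or of vehicle wells; lower values mean less growth of the strain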
Conditions: S. cerevisiae deletion strains, growth OD

Measured: normalized growth

O=C(CCc1ccc(O)cc1)c1c(O)cc(O)cc1O[C@@H]1O[C@H](CO)[C@@H](O)[C@H](O)[C@H]1O
inactive: locus YAL021C, strain ccr4, stronger effect = lower value 1.01 | locus YAL026C, strain drs2, stronger effect = lower value 1.01 | locus YAL030W, strain snc1, stronger effect = lower value 1.01 | locus YBL061C, strain skt5, stronger effect = lower value 1.02 | locus YBR009C, strain hhf1, stronger effect = lower value 1.02 | locus YBR021W, strain FUR4, stronger effect = lower value 1.01 | locus YBR023C, strain chs3, stronger effect = lower value 1.01 | locus YBR171W, strain sec66, stronger effect = lower value 1.05 | locus YBR229C, strain ROT2, stronger effect = lower value 1.02 | locus YBR231C, strain swc5, stronger effect = lower value 1.02 | locus YBR279W, strain paf1, stronger effect = lower value 1 | locus YCL011C, strain gbp2, stronger effect = lower value 1.02 | locus YCL016C, strain dcc1, stronger effect = lower value 1.02 | locus YCL029C, strain bik1, stronger effect = lower value 0.982 | locus YCL061C, strain MRC1, stronger effect = lower value 1.02 | locus YCL069W, strain vba3, stronger effect = lower value 1.01 | locus YCR088W, strain abp1, stronger effect = lower value 1.01 | locus YDL005C, strain med2, stronger effect = lower value 1.02 | locus YDL035C, strain GPR1, stronger effect = lower value 1.04 | locus YDL040C, strain nat1, stronger effect = lower value 1.01 | locus YDL074C, strain BRE1, stronger effect = lower value 1.05 | locus YDL101C, strain DUN1, stronger effect = lower value 1.02 | locus YDL134C, strain PPH21, stronger effect = lower value 1.06 | locus YDL185W, strain tfp1, stronger effect = lower value 0.993 | locus YDL192W, strain arf1, stronger effect = lower value 0.986 | locus YDR001C, strain nth1, stronger effect = lower value 1.01 | locus YDR069C, strain doa4, stronger effect = lower value 1.03 | locus YDR101C, strain arx1, stronger effect = lower value 0.998 | locus YDR137W, strain rgp1, stronger effect = lower value 0.993 | locus YDR159W, strain sac3, stronger effect = lower value 1.03 | locus YDR162C, strain NBP2, stronger effect = lower value 1.06 | locus YDR195W, strain ref2 0.997 | locus YDR297W, strain sur2, stronger effect = lower value 1.02 | locus YDR318W, strain mcm21, stronger effect = lower value 0.986 | locus YDR334W, strain swr1, stronger effect = lower value 1.02 | locus YDR335W, strain msn5, stronger effect = lower value 1.01 | locus YDR388W, stronger effect = lower value 0.992 | locus YDR392W, strain spt3, stronger effect = lower value 1.02 | locus YDR502C, strain sam2, stronger effect = lower value 0.998 | locus YEL003W, strain gim4, stronger effect = lower value 1.01 | locus YEL037C, strain rad23, stronger effect = lower value 1.01 | locus YEL061C, strain CIN8 (second series), stronger effect = lower value 1.01 | locus YEL061C, strain CIN8, stronger effect = lower value 1.02 | locus YER015W, strain faa2, stronger effect = lower value 1.02 | locus YER016W, strain bim1, stronger effect = lower value 1.01 | locus YER110C, stronger effect = lower value 0.981 | locus YER111C, strain swi4, stronger effect = lower value 1.02 | locus YER155C, strain BEM2 (second series), stronger effect = lower value 1.02 | locus YER155C, strain BEM2, stronger effect = lower value 1 | locus YER167W, strain BCK2, stronger effect = lower value 1.02 | locus YFR010W, strain ubp6, stronger effect = lower value 1.01 | locus YGL078C, strain dbp3, stronger effect = lower value 0.985 | locus YGL086W, strain mad1, stronger effect = lower value 1.01 | locus YGL167C, strain pmr1, stronger effect = lower value 1.03 | locus YGL173C, strain kem1, stronger effect = lower value 1.02 | locus YGL227W, strain vid30, stronger effect = lower value 1.02 | locus YGL240W, strain doc1, stronger effect = lower value 1.02 | locus YGL248W, strain PDE1, stronger effect = lower value 1.03 | locus YGL253W, strain hxk2, stronger effect = lower value 1.02 | locus YGR135W, strain pre9, stronger effect = lower value 1 | locus YGR252W, strain gcn5, stronger effect = lower value 1.01 | locus YHR013C, strain ard1, stronger effect = lower value 1.03 | locus YHR027C, strain rpn1, stronger effect = lower value 1.02 | locus YHR030C, strain SLT2, stronger effect = lower value 1.02 and 0.996 | locus YHR079C, strain IRE1 (second series), stronger effect = lower value 1 | locus YHR079C, strain IRE1, stronger effect = lower value 0.972 | locus YHR094C, strain hxt1, stronger effect = lower value 0.988 | locus YHR129C, strain ARP1, stronger effect = lower value 1.03 | locus YHR142W, strain chs7, stronger effect = lower value 1.02 | locus YHR200W, strain rpn10, stronger effect = lower value 1.02 | locus YIL066C, strain RNR3, stronger effect = lower value 1.05 | locus YIL073C, strain SPO22, stronger effect = lower value 1.01 | locus YIL125W, strain kgd1, stronger effect = lower value 0.986 | locus YIR030C, strain dcg1, stronger effect = lower value 0.973 | locus YJL092W, strain hpr5, stronger effect = lower value 1.02 | locus YJL095W, strain BCK1 (second series), stronger effect = lower value 1.01 | locus YJL095W, strain BCK1, stronger effect = lower value 1.05 and 0.981 | locus YJL115W, strain asf1, stronger effect = lower value 1.01 | locus YJL129C, strain trk1, stronger effect = lower value 1.01 | locus YJL134W, strain LCB3, stronger effect = lower value 1.01 | locus YJL154C, strain vps35, stronger effect = lower value 1.01 | locus YJL164C, strain tpk1, stronger effect = lower value 1.02 | locus YJL166W, strain qcr8, stronger effect = lower value 1.02 | locus YJL168C, strain set2, stronger effect = lower value 0.983 | locus YJL187C, strain SWE1 (second series), stronger effect = lower value 1.03 | locus YJL187C, strain SWE1, stronger effect = lower value 1.04 | locus YJR043C, strain POL32, stronger effect = lower value 1.06 | locus YJR066W, strain TOR1, stronger effect = lower value 0.942
